HCV inhibitor: HCV inhibition | Huh7.5.1 HCVcc-Cre infection, luciferase reporter, 44 h | Potency, µM (highest dose often 41.8 µM), for inactives: top-dose activity change, negative = inhibition, most hits filed as inhibitors | hit rate 3.4% among 340,000; also: potency is read from the fitted curve at half-maximal effect
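Compounds are dispensed onto cells plated 4 h earlier at 1,000 per well, with HCVcc-Cre virus (about 0.5 moi) added next. Following 44 h of culture, luminescent signal is measured for 15 sec after 15 min with substrate at room temperature.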
Lassa entry inh: blocks Lassa virus binding to or entry into cells; Lassa virus pseudotype entry inhibition, cell reporter; Potency, µM (doses to about 37.9 µM), inactives show at the highest dose activity change, negative = inhibition, hits mostly inhibitors; hit rate 1.2% among 300,000; AID 540256; calls by dose curve; tested in HEK293 cells; also: potency is read from the fitted curve at half-maximal effect; nearly all actives have a fitted effect of over 50% in size
Pf growth 96h: P. falciparum growth inhibition at 96 hours; P. falciparum luciferase reporter growth, 96 h; Potency, µM (highest dose often 28.7 µM), for inactives: top-dose activity change, negative = inhibition, usual class: inhibitors; hit rate 6.9% among 320,000; AID 504834; also: potency is read from the fitted curve at half-maximal effect
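Plates of compound plus infected erythrocytes (2% hematocrit, 0.05% parasitemia final) incubate 96 hours, 37 C, 5% CO2. Detection reagent added; reduced luminescence from the parasites' luciferase reporter flags inhibition.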
Pf growth 48h: P. falciparum growth inhibition at 48 hours (one generation) | Potency, µM (series often up to 28.7 µM), for inactives: at the top dose activity change, negative = inhibition, actives largely listed as inhibitors | AID 504832 | P. falciparum luciferase growth in erythrocytes, 48 h | hit rate 5.9% among 310,000; also: potency is read from the fitted curve at half-maximal effect
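In quantitative HTS format, infected erythrocytes bearing luciferase-reporter parasites were treated for a single generation at 37 C. Luminescence after adding detection reagent served as the growth measure.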
Marburg entry inh: Marburg virus entry inhibition | Potency, µM (highest dose often 37.8 µM), for the others: at the highest dose activity change, negative = inhibition, actives largely listed as inhibitors | Marburg virus pseudotyped entry inhibition, cell reporter | hit rate 1.8% among 300,000 | AID 540276; calls by dose curve; tested in HEK293 cells; also: potency is read from the fitted curve at half-maximal effect
HCMV inh: blocks human cytomegalovirus replication; HFF cells, HCMV-luciferase reporter, 72 h; hits give low values; activity change, negative = inhibition, % at 57.5 µM; hit rate 4.5% among 410,000; in the data active = activity change below about -60%; inconclusive = no clear call, values can overlap the other calls; inactive = above about -39%
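Cell-based, HFFs, 1000 cells/well, 16 h 37C; cpds in DMSO + HCMV-luc, MOI 1 PFU/cell; 72 h 37C; OneGlo luminescence after 5 min RT; norm. to buffer vs Salinomycin 10uM.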
Numbers without * were called inactive; ? = inconclusive; . = no result given; ! = a repeat was not active; [ ] = another dose, or the depositor's remark. The list is not random: actives were taken first. Their share in the collection is about 14%. Unless noted, calls follow the shape of the dose curve; as a rule, active = well fitted inhibition curve with a large enough effect; inconclusive = small, poorly fitted or top-dose-only effect, or another doubt; inactive = no such curve, though single readings can be large or run the other way. % is scaled to controls: 0 for no effect and ±100 for the full control effect.

SMILES	HCV inhibitor	Lassa entry inh	Pf growth 96h	Pf growth 48h	Marburg entry inh	HCMV inh
COC(=O)C(C)Sc1nc2c([nH]c3ccccc32)c(=O)n1-c1ccc(OC)cc1 (stereo not drawn)	.	-14%[46.1 µM]	.	.	.	20
COc1ccc(Cc2noc(CN(C)CCc3ccccc3)n2)cc1OC	?	-26%	?	?	-10%[46.1 µM]	-33
O=C(c1ccc(F)cc1)N1CCN(S(=O)(=O)c2ccc3c(c2)OCCO3)CC1	.	.	.	.	.	-7
COc1cc2c(cc1OC)-c1cc(N3CCc4ccccc43)nc(=O)n1CC2	0%	?	12µM*	?	?	10
Oc1c(CN2CCN(c3ccccc3)CC2)cc(Br)c2cccnc12	?	.	?	1.9µM*	.	-70*
CC(=O)NC(c1cccs1)c1cc([N+](=O)[O-])c2cccnc2c1O (stereo not drawn)	13µM*	?	?	?	?	?
CC(=O)OC1CCC2(C)C(CCC3C2CC(=O)C2(C)C3CC(N3CC3)C2C(C)=O)C1 (stereo not drawn)	-18%	-10%	.	.	?	?
O=[N+]([O-])c1cccc(Nc2nc(Cl)nc(Cl)n2)c1	-3%	-13%	12µM*	49%	-18%[46.1 µM]	-30
CCOC(=O)/C=C/C(=O)Nc1cccc([N+](=O)[O-])c1	?	?	2%	0%	?	.
COc1ccc2c(c1OC)C(CC(C)=O)N1CCc3cc4c(cc3C1C2=O)OCO4 (stereo not drawn)	.	.	.	.	.	14
O=C(Nc1nnc(C2=COCCO2)o1)c1cccc([N+](=O)[O-])c1	18%	15%	11%	20%	6%	13
Cc1cc(C)nc(NC(=NCCc2c[nH]c3ccccc23)NC(=O)Nc2ccc(Cl)cc2)n1	11µM*	-2%	0.59µM*	2.9µM*	?	?
CC1CCC(C(C)C)C(OC(=O)Cn2c(-c3ccc(Cl)cc3)[n+](C)c3ccccc32)C1 (stereo not drawn)	?	.	?	?	.	-100*
CCn1ncc(/C=N/N=C2\CCC3C4CCc5cc(O)ccc5C4CCC23C)c1C (stereo not drawn)	4%	-10%	1.7µM*	.	-11%	53
C=CCN([C@@H](CC(C)C)C(=O)OC)S(=O)(=O)N(CC=C)[C@@H](CC(C)C)C(=O)OC	-16%	.	?	4.7µM*	.	-14
CCN(Cc1cccs1)C(=O)CN1C(=O)NC(c2ccccc2)(c2ccccc2)C1=O	-6%	.	13µM*	?	.	-19
COc1cc(CNc2nc(C)c([N+](=O)[O-])c(C)c2C#N)cc(OC)c1OC	6.3µM*	?	?	6%	?	40
CC(=O)c1ccc(N2CCN(C(=O)/C=C/c3ccc(S(=O)(=O)NCc4ccco4)cc3)CC2)cc1	?	?	?	2%	?	-66*
Cc1ccc(-c2csc(NC(=O)c3cccc(S(=O)(=O)N4CCN(C)CC4)c3)n2)cc1	?	-4%	7.4µM*	10%	-2%	16
CCN(CC)C(=O)C1=C(C)N(Cc2ccc(OC)cc2)C(=O)C(CC(=O)NCc2cccs2)C1 (stereo not drawn)	.	.	.	.	.	-9
O=[N+]([O-])c1ccc(/C=N/Nc2ncccc2[N+](=O)[O-])s1	-9%	9%	.	.	17%[46.1 µM]	?
CC(C)CNC(=O)C1(C)CCCN1C(=O)c1c(Cl)cccc1Cl (stereo not drawn)	.	.	.	.	.	-4
CC(=O)Nc1ccc(Sc2ccc([N+](=O)[O-])o2)cc1	?	?	.	.	?	-98*
Fc1ccc(Nc2cccc3nccnc23)cc1	?	-4%	16%	29%	?	-64*
Cc1nc(Cl)sc1C(=O)Nc1ccccc1Cl	13%	.	17%	?	.	5
CCCCn1nnnc1C(c1cc2ccccc2o1)N1CCN(C(=O)OC(C)(C)C)CC1 (stereo not drawn)	.	.	.	.	.	16
Cc1ccc(-n2c3c(cc(C(=O)Nc4ccccc4C(N)=O)c2=O)C(=O)CC(C)(C)C3)cc1	.	28%[46.1 µM]	.	.	1%[46.1 µM]	-11
CN(C)CCN(C(=O)C1CCN(S(=O)(=O)c2cccs2)CC1)c1nc2ccc(F)cc2s1	-14%	23%[46.1 µM]	26%	59%	-1%	5

Bioassay records from PubChem BioAssay.
